Sampled rows, rich in hits. Any-hit rate of the full collection: about 2.8%.
CDK5 p35 inh: inhibitors of human CDK5/p35 kinase, primary screen, biochemical, single concentration; Recombinant CDK5/p35, ADP-Glo luminescence, 60 min; Cyclin-dependent kinase 5 (Homo sapiens) + Cyclin-dependent kinase 5 activator 1 (Homo …; actives 0.01% (n = 330,000); inhibition, % at 10 µM; AID 488839, 2010;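 active = highest replicate inhibition of at least 50% and at least 75% of replicates reaching 50%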;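 also: plate controls were DMSO neutral control for no effect and GW8510 at 10 µM for full effect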
PvdQ acylase: P. aeruginosa PvdQ acylase inhibitors, primary screen, biochemical, fluorescence, plate reader and imaging, single point; PvdQ acylase [Pseudomonas aeruginosa LESB58]; purified PvdQ acylase; inhibition, % at 10 µM; actives 0.063% (n = 340,000); in the data active = inhibition above about 30%, passing the limit was not always enough;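 also: 0% = vehicle neutral wells and 100% = reference inhibitor wells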
SIRT5 block: SIRT5 desuccinylase inhibitors, primary screen, biochemical, fluorescence imaging, single point, set 5 | AID 652115, 2013 | Purified SirT5, succinyl-peptide AMC, trypsin-coupled fluorescence | inhibition, % at 15 µM | actives 1.1% (n = 330,000); in the data active = inhibition above about 15%
FGF22 binding: binders of human FGF22 protein, primary screen, FGF22 synaptogenesis inhibitor project, biophysical, thermal shift, single point. Fibroblast growth factor 22 (Homo sapiens), Q9HCT0. recombinant FGF22 thermal shift, SYPRO orange fluorescence; percent of sucrose octasulfate shift, DMSO zero. activity (Tm shift, normalised), % at 9.99 µM. actives 1.5% (n = 340,000);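 active = mean Tm shift, scaled 0 neutral to 100 positive control, at about 1.3% or above, every replicate too, limit read from the data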
Target sequence (Q9HCT0 whole entry, looked up): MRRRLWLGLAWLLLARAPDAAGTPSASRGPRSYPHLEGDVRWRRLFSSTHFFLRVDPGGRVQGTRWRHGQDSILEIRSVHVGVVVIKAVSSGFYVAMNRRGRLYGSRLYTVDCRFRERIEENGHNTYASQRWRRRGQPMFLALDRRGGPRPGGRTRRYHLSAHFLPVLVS
dFosB act-1: activators of delta FosB homodimer, primary screen, biochemical, fluorescence polarization, TAMRA-CDK5 oligo, single point; activation, % at 25 µM; Protein FosB (Mus musculus), P13346; actives 0.99% (n = 340,000); purified delta FosB; percent of positive-control signal above neutral wells;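 active = mean activation above about 17%, with every replicate also reaching it, limit read from the data, passing the limit was not always enough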
Target sequence (P13346 whole entry, looked up): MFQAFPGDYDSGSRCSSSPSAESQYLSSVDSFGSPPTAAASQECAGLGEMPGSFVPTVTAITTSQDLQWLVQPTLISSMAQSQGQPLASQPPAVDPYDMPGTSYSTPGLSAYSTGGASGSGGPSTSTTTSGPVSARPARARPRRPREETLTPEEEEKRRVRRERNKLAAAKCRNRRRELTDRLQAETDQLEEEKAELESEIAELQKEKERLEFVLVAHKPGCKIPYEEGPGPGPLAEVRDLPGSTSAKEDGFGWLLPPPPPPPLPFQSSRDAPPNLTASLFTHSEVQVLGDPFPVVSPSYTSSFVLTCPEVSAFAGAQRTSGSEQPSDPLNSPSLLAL
PglD DTNB: C. jejuni PglD acetyltransferase inhibitors, primary screen, biochemical, DTNB colorimetric, single point. purified PglD enzyme, DTNB colorimetric CoA detection. actives 0.098% (n = 360,000). UDP-N-acetylbacillosamine N-acetyltransferase PglD (Campylobacter jejuni). inhibition, % at 12.5 µM; in the data active = inhibition above about 16%, passing the limit was not always enough
dFosB act-2: activators of mouse delta FosB DNA binding, confirmation, biochemical, fluorescence polarization, TAMRA-CDK5 oligo, cherry-picked samples. shares compounds with dFosB act-1. purified delta FosB; normalised: neutral wells 0, positive control 100. activation, % at 24.9 µM. 2,400 tested, under 10 active. AID 588690, 2011;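 active = highest replicate activation at or above 34% and every replicate reaching that threshold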;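 also: higher polarization means more probe DNA bound by delta FosB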
Numbers without * were called inactive; . = not tested or not shown.

SMILES | CDK5 p35 inh | PvdQ acylase | SIRT5 block | FGF22 binding | dFosB act-1 | PglD DTNB | dFosB act-2
CCCCCCN1C[C@@H](O)[C@H](n2cc(COC(=O)c3ccccc3)nn2)C[C@@H]1c1ccccc1 | . | . | 12 | 0 | . | -2 | .
CO[C@@H]1CC[C@@H]2CCOc3c(C#N)cccc3C(=O)N(C)C[C@@H](c3ccccc3)CC(=O)N(C)C[C@H]1O2 | . | . | -2 | 0 | . | -2 | .
CC(=O)Nc1ccc2c(c1)C(=O)N(c1cccc(C)c1)C2=O | -1 | -1 | -2 | 0 | 20* | . | 4
S=c1[nH]nc(-c2cc(-c3ccccc3)n[nH]2)n1/N=C/C=C/c1ccccc1 | 2 | 15 | -4 | 0 | 41* | 2 | 0
CCn1c(SCC(=O)Nc2ccc(NC(C)=O)cc2)nc2c([nH]c3ccccc32)c1=O | 0 | 1 | -17 | 0 | 39* | 3 | 0
CCCNC(=O)C[C@@H]1C[C@@H]2c3cc(NC(=O)Cc4ccncc4)ccc3O[C@@H]2[C@@H](CO)O1 | . | . | . | 0 | . | -13 | .
COc1ccc(C)c2sc(NC(=O)c3cccc(N4C(=O)CCC4=O)c3)nc12 | 1 | 7 | -3 | 0 | 53* | 1 | 7
CC=Cc1ccc2n(c1=O)C[C@H]1[C@H](CO)[C@@H](C(=O)NCCC)N(C(=O)c3cccnc3)[C@@H]21 (mixture of isomers) | . | . | -1 | . | . | . | .
Cc1ccc(NC(=S)N(Cc2ccccc2)C(C)C)cc1 | 1 | -12 | -1 | 0 | -8 | 4 | .
COC(=O)c1ccc(C(=O)Nc2ccc3c(c2)C(=O)NC3=O)cc1 | 1 | 6 | 0 | 0 | 86* | -2 | 6
C=CCOC(=O)[C@H]1[C@@H]2C(=O)O[C@@H](c3ccccc3)[C@@H](c3ccccc3)N2[C@@H](c2ccc(OCCOC(=O)[C@@H]3C[C@@H]4C(=O)N[C@@H](CC(C)C)C(=O)N4[C@@H]3c3cccc(OCCO)c3)cc2)[C@]12C(=O)Nc1ccccc12 | . | . | 1 | 0 | . | . | .
CCOC(=O)N1CCN(C(=O)CNC(=O)c2nn(-c3ccc(OC)cc3OC)c(=O)c3ccccc23)CC1 | 1 | -10 | 1 | 0 | -21 | -6 | .
Cc1ccnc(NC(=O)c2ccccc2[N+](=O)[O-])c1 | -3 | -1 | . | . | -10 | 0 | .
COc1ccccc1/C=C1\SC(=O)N(CCC(=O)NNC(=O)c2ccccc2Cl)C1=O | 0 | -5 | . | . | 21* | 1 | 2
O=C(N/N=C/c1cccnc1)c1ccc(NC(=O)c2ccc(Cl)cc2)cc1 | 1 | -14 | -8 | 0 | 42* | -1 | -10
Cc1ccc(-c2nc3[nH]c(=O)cc(NC(=O)c4cccs4)n3n2)cc1 | 1 | 3 | 1 | 0 | -34 | -8 | .
Nc1cc2c3c(cccc3c1)C(=O)N(CCN1CCCC1)C2=O | 1 | -6 | 5 | 0 | 57* | 2 | -2
NC(N)=NS(=O)(=O)c1ccc(NC(=S)NC(=O)/C=C/c2ccccc2)cc1 | 1 | -12 | -4 | 0 | 22* | 1 | 3
COc1cc(NC(=O)c2ccc(Cl)cc2Cl)ccc1-c1cc2ccccc2oc1=O | 1 | -12 | . | . | 24* | 3 | 6
O=C(NNC(=O)c1sc2cccc(Cl)c2c1Cl)Nc1ccccc1 | -1 | -2 | . | . | 76* | -1 | 0
Cc1nc(N)c(C#N)c(-c2ccccc2)c1C | 0 | -4 | . | . | -4 | 0 | .
O=C(Nc1ccc2oc(-c3ccncc3)nc2c1)c1ccc(F)cc1 | -1 | 3 | 0 | 0 | 36* | -1 | 3
CCOc1cc(/C=C2/NC(=O)N(CC(=O)Nc3cccc(C)c3)C2=O)ccc1O | 1 | -14 | . | . | 19* | -4 | 5
CN1/C(=C/C=C(C#N)C#N)C(C)(C)c2ccccc21 | 0 | 4 | 0 | 0 | -9 | -7 | .
Cc1nc(NC(=O)c2ccc(Cl)cc2)nc2cc3c(cc12)OCO3 | -2 | 3 | . | . | 9 | 2 | .
SMILES | CDK5 p35 inh | PvdQ acylase | SIRT5 block | FGF22 binding | dFosB act-1 | PglD DTNB | dFosB act-2
CCCNC(=O)[C@@]1(c2ccc([N+](=O)[O-])cc2)CC(=O)N(CC23CC4CC(CC(C4)C2)C3)[C@@H]1c1ccc(CO)cc1I | . | . | 1 | 0 | . | 7 | .
C#CCOCCOCCOCCNc1nc(N2CCN(C(=O)[C@H]([C@@H](C)CC)n3cc([C@@H](N)CC(C)C)nn3)CC2)nc(N2CCN(C(=O)[C@H]([C@@H](C)CC)n3cc([C@@H](N)CC(C)C)nn3)CC2)n1 | -1 | -4 | 9 | 0 | 31* | -1 | 0
COc1ccc(C2CC(=O)C(C=NCCO)=C(O)C2)cc1OC (configuration not stated) | 0 | 3 | . | . | -2 | 6 | .
Cc1cccc(-n2c(Cc3cc(=O)[nH]c(=O)[nH]3)nnc2SCC(=O)N2CCc3ccccc32)c1 | 1 | 11 | 4 | 0 | 38* | -7 | -2
CCCNC(=O)[C@@H]1[C@@H](CO)[C@@H]2Cn3c(ccc(-c4ccccc4F)c3=O)[C@H]1N2S(C)(=O)=O | . | . | -9 | 0 | . | -2 | .
COc1ccc(C(=O)NNC(=O)C(Cc2ccc(O)cc2)NC(=O)c2ccccc2NC(=O)c2ccc(OC)cc2)cc1 (configuration not stated) | -1 | -2 | . | . | 60* | -1 | 3
O=C(c1ccncc1)N1CC(=O)N2[C@H](C1)[C@@H](c1ccc(-c3ccccc3)cc1)[C@@H]2CO | . | . | 1 | . | . | . | .
NS(=O)(=O)c1ccc(CCNC(=O)c2cc(-c3ccccn3)nc3ccc(Br)cc23)cc1 | 0 | -10 | 1 | 43* | 32* | . | -6
Cc1ccc(S(=O)(=O)N2CCOCC2)cc1C(=O)Nc1nc(-c2ccccn2)cs1 | 1 | -20 | -2 | 0 | -22 | . | .
COc1ccc([N+](=O)[O-])cc1NC(=O)CCNC(=O)Cn1ccc2ccccc2c1=O | 0 | 4 | -4 | 0 | 19* | . | -5
Cc1cccc(-c2nsc(SCC(=O)Nc3ccc4c(c3)OCO4)n2)c1 | -1 | -10 | . | . | 20* | . | 0
C/C(=N\Nc1nc2ccccc2[nH]1)c1ccc2c(c1)OCO2 | 0 | 16 | 2 | 0 | 27* | 8 | 3
O=[N+]([O-])c1cccc(-c2ccc(C(=S)N3CCOCC3)o2)c1 | -1 | -3 | 0 | 0 | -4 | 5 | .
O=C(c1cc(-c2ccc(Cl)c(Cl)c2)on1)N1CCOCC1 | 2 | -7 | -4 | 0 | 50* | 3 | 0
O=C(NNC1=Nc2ccccc2SC1)c1ccc(Cl)cc1 | 1 | 10 | -4 | 0 | 24* | -1 | -10
O=C(C[C@@H]1CC[C@@H]2[C@H](COC[C@H](O)CN2C(=O)c2cnccn2)O1)N1CCN(c2ccccc2)CC1 | . | . | . | 0 | . | 3 | .
COc1ccc(C(=O)Nc2ccc3c(c2)OC[C@H](C)N(C)C[C@H](C)[C@@H](OC)CN(C)C3=O)cc1 | . | . | -2 | 0 | . | . | .

Compound activity deposited in PubChem by Broad Institute.
